Assay results taken from the supplement of paper PMC10849652.
Of roughly 8,800 targets only a part is listed; those with a hit were picked by preference. About 0.5% of all pairs of compound and target were hits.

UniProt Q8IY22, sequence (Q8IY22 whole entry, looked up): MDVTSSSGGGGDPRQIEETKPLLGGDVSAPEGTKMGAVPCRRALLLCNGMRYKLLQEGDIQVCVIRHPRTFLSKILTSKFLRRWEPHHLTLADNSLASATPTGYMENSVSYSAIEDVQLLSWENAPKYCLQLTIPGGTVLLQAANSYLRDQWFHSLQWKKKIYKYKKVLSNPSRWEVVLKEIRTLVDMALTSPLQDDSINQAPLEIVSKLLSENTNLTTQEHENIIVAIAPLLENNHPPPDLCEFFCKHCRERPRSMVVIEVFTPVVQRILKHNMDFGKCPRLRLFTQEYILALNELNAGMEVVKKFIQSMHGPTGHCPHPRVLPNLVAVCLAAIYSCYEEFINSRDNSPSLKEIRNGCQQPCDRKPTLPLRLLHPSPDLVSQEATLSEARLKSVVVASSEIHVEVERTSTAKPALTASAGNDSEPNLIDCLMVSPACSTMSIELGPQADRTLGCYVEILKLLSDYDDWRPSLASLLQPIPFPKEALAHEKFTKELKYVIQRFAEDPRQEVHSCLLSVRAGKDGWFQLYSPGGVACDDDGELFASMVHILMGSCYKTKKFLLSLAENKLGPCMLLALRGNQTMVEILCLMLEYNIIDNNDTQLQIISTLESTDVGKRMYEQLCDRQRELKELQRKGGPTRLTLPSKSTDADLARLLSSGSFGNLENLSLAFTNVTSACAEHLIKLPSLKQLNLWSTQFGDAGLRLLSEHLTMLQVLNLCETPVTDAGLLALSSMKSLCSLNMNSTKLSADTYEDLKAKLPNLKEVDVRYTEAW
UniProt Q8IWF6, sequence (Q8IWF6 whole entry, looked up): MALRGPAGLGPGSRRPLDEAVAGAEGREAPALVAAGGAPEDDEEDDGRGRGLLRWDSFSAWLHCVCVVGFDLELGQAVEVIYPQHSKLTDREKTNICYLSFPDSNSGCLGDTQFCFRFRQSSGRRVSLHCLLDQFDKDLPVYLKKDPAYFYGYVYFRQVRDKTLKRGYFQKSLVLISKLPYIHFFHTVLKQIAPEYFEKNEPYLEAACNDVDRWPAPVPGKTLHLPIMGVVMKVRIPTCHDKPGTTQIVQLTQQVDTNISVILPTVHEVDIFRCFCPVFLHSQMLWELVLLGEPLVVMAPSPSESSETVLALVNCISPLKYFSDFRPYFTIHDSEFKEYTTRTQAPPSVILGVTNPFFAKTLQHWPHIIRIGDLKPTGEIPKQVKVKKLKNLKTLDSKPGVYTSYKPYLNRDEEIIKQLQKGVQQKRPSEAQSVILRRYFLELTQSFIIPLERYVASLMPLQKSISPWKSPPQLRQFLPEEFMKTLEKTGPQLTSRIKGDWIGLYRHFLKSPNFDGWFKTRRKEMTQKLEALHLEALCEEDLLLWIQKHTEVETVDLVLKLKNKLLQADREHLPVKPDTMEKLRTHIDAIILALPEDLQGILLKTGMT
UniProt P06732, sequence (P06732 whole entry, looked up): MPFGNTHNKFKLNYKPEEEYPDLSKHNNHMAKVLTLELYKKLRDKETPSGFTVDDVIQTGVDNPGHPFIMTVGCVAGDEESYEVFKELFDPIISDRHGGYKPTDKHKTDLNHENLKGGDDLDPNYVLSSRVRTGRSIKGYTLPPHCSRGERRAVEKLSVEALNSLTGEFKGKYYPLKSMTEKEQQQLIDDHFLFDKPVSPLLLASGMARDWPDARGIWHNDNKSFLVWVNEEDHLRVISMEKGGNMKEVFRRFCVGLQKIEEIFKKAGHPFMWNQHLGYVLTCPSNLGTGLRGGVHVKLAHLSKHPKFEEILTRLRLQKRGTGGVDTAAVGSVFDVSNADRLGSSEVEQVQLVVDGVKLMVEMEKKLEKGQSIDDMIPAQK
UniProt A8TX70, sequence (A8TX70 whole entry, looked up): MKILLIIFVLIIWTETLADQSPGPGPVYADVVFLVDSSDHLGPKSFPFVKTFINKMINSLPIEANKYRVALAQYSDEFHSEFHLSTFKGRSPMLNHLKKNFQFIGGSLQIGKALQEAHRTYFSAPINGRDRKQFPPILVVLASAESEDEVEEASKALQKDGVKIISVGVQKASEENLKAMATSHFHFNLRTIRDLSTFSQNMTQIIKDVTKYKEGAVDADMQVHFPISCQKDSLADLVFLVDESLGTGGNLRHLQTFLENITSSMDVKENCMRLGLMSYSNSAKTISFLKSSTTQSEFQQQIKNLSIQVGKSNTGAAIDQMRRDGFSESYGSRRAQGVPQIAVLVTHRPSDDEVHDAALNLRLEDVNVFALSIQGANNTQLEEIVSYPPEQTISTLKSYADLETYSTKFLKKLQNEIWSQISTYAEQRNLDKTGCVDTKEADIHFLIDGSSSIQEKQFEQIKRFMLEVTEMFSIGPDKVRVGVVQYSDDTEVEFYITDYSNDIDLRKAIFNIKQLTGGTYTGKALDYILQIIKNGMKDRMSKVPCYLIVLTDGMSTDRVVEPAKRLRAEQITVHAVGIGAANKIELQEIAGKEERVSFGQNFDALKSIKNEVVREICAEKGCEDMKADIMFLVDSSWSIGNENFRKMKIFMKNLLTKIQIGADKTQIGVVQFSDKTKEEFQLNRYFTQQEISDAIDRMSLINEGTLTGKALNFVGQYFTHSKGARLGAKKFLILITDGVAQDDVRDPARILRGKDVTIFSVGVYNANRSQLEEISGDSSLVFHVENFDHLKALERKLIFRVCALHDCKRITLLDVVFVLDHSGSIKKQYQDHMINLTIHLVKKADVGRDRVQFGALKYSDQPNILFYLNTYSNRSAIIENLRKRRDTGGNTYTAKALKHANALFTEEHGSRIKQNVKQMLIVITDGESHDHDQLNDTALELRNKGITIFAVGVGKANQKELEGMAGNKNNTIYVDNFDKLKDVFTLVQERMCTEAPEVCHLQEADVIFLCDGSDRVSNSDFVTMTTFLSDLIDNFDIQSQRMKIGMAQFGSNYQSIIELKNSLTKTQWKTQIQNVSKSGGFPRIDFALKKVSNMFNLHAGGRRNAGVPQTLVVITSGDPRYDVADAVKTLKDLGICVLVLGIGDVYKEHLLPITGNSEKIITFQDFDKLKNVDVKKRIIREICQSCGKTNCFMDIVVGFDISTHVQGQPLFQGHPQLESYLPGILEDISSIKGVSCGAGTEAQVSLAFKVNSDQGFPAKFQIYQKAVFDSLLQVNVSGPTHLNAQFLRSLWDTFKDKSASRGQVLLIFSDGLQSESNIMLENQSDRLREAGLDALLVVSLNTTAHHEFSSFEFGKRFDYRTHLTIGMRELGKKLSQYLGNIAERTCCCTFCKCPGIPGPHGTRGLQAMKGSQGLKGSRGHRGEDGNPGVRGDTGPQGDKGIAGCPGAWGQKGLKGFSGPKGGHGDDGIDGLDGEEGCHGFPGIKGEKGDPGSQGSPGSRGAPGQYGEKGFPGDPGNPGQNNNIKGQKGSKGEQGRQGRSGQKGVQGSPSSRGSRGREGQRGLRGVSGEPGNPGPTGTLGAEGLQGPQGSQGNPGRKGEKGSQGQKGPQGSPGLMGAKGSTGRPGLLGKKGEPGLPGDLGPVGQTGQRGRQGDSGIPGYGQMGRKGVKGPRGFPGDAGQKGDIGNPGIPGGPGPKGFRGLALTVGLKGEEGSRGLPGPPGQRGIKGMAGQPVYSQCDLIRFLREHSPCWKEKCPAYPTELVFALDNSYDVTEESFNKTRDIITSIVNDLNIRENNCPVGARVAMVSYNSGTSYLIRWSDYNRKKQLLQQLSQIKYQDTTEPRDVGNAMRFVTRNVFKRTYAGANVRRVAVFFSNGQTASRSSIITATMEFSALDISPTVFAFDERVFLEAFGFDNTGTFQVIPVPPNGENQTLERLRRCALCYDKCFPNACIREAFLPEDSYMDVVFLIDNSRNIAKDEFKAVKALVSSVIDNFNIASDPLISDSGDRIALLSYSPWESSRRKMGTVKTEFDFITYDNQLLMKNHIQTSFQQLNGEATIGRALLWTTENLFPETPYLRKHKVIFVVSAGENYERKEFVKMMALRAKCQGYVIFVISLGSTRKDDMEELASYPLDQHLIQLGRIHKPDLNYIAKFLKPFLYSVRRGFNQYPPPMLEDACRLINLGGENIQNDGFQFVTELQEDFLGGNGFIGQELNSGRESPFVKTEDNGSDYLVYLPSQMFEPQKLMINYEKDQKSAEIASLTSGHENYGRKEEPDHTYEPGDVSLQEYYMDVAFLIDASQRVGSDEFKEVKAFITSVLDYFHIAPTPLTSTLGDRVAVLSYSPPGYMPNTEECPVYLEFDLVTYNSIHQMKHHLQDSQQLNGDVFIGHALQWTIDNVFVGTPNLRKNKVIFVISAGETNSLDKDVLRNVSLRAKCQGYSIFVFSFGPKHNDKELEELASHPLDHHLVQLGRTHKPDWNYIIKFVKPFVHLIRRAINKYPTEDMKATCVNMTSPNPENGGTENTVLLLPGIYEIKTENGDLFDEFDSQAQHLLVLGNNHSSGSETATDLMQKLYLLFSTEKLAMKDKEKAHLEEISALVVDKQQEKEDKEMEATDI
UniProt Q9NZN8, sequence (Q9NZN8 whole entry, looked up): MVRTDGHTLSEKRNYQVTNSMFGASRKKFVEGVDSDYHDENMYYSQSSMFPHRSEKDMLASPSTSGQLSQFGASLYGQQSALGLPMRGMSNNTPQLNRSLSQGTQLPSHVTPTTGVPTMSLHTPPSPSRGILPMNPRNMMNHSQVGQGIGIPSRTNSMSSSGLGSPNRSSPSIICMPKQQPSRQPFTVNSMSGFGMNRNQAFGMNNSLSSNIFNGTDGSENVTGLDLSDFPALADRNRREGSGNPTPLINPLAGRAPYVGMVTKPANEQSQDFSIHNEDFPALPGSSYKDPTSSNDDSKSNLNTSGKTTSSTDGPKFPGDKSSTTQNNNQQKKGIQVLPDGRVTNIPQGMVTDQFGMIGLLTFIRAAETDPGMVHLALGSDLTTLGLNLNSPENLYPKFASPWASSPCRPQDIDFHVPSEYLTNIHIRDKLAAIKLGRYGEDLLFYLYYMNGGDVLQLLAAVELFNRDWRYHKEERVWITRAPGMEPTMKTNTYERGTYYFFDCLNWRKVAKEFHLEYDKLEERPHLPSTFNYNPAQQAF
UniProt P61024, sequence (P61024 whole entry, looked up): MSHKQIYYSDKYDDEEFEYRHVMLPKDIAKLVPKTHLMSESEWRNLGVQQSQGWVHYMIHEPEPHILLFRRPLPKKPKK

These targets were tested with C=CC(=O)N1CCC[C@@H](n2nc(-c3ccc(Oc4ccccc4)cc3)c3c(N)ncnc32)C1 [ibrutinib] (assay: log2 fold change, soluble protein after heating vs DMSO (PISA); higher = thermal stabilisation; K562 lysate, 10 uM; active = over 0.2 and 3.5 SD of the protein, either way, in both replicates (recomputed)).
In short: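 K562 pellets were dounce-homogenised in PBS pH 7.4 containing 1 mM MgCl2, and the crude extract, at 1 mg/mL protein, was exposed to 10 μM compound for 30 min. Aliquots were heated for 3 min across 48°C-58°C, pooled, brought to 0.5% NP-40 at 4°C and spun at 21,000xg for 90 min, with the supernatant taken as soluble protein. TMTpro 16plex LC-MS/MS with equalised channel sums quantified that protein. Values are log-two fold changes in thermal stability relative to solvent controls, taken from duplicates.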
CKM (UniProt P06732) was tested, and the log2 fold change was -0.002 (inactive). With CMIP (UniProt Q8IY22) the log2 fold change was 0.057 (inactive). For COG6 (UniProt Q9Y2V7), the log2 fold change was -0.003 (inactive). DGCR8 (UniProt Q8WYQ5) was tested, and the log2 fold change was 0.031 (inactive). For COPZ1 isoform 4 (UniProt P61923), the log2 fold change was 0.123 (inactive). DENND6A (UniProt Q8IWF6) was tested, and the log2 fold change was 0.014 (inactive). With CKAP5 (UniProt Q14008) the log2 fold change was -0.024 (inactive). In the case of CNOT2 (UniProt Q9NZN8), the log2 fold change is reported as 0.022 (inactive). With COL6A5 (UniProt A8TX70) the log2 fold change was 0.046 (inactive). In the case of DCP1A (UniProt Q9NPI6), the log2 fold change is reported as 0 (inactive). In the case of COG2 (UniProt Q14746), the log2 fold change is reported as -0.029 (inactive). DEF6 (UniProt Q9H4E7) was tested, and the log2 fold change was 0.016 (inactive). For CSDE1 isoform 4 (UniProt O75534), the log2 fold change was -0.007 (inactive). In the case of CNOT6L (UniProt Q96LI5), the log2 fold change is reported as 0.02 (inactive). For DHRS11 (UniProt Q6UWP2), the log2 fold change was 0.028 (inactive). For DNAJC1 (UniProt Q96KC8), the log2 fold change was -0.018 (inactive). In the case of DOCK7 (UniProt Q96N67), the log2 fold change is reported as -0.117 (inactive). CTNND1 isoform 3 (UniProt O60716) was tested, and the log2 fold change was 0.01 (inactive). With CHUK (UniProt O15111) the log2 fold change was 0.034 (inactive). With COG5 isoform 2 (UniProt Q9UP83) the log2 fold change was 0.061 (inactive). In the case of CSTB (UniProt P04080), the log2 fold change is reported as 0.017 (inactive). With CHORDC1 (UniProt Q9UHD1) the log2 fold change was -0.002 (inactive). For CSTF2 (UniProt P33240), the log2 fold change was 0.244 (active). For CIP2A (UniProt Q8TCG1), the log2 fold change was 0.022 (inactive). With DOCK8 (UniProt Q8NF50) the log2 fold change was -0.033 (inactive). With COQ9 (UniProt O75208) the log2 fold change was 0.104 (inactive). For CKS1B (UniProt P61024), the log2 fold change was 0.049 (inactive). In the case of CXXC1 isoform 2 (UniProt Q9P0U4), the log2 fold change is reported as -0.034 (inactive). For CXorf38 (UniProt Q8TB03), the log2 fold change was 0.054 (inactive). For DDX54 isoform 2 (UniProt Q8TDD1), the log2 fold change was -0.005 (inactive). For CSNK2A1 (UniProt P68400), the log2 fold change was -0.041 (inactive). In the case of DMAC2L (UniProt Q99766), the log2 fold change is reported as 0.046 (inactive). In the case of DCP2 (UniProt Q8IU60), the log2 fold change is reported as -0.005 (inactive). For CYP51A1 (UniProt Q16850), the log2 fold change was 0.601 (active). With CMPK2 (UniProt Q5EBM0) the log2 fold change was 0.012 (inactive).
